Screens as filed in PubChem.
aSyn 5UTR act: Activators via SNCA 5'UTR binding, MLPCN; alpha-synuclein 5'UTR reporter, activators screen; activity score, % (tested at 7.5 µM), hits read low; actives 7.1% (n = 300,000); AID 1814; in the data active means activity score below about -60%
Active calls of the source: *. A selection follows.

How did Cc1ccc(NC(=O)C2COc3ccccc3O2)cc1 (stereo not drawn) do in these assays?
aSyn 5UTR act: -154*

How did C=CCC1(CC=C)CCCN1C(=O)C1CCC(=O)N(CCc2ccc(OC)cc2)C1 (stereo not drawn) do in these assays?
aSyn 5UTR act: -210*

Results for Cc1ccc(OCc2csc(N)n2)cc1 ?
aSyn 5UTR act: -108*

How did Cc1ccc(O)c(NC(=O)c2cc([N+](=O)[O-])ccc2Cl)c1 do in these assays?
aSyn 5UTR act: -62*

What do the screens show for `COc1ccccc1/C=C/C(=O)Nc1ccc2c(c1)OCCO2`?
aSyn 5UTR act: -145*

Results for O=C(Nc1nnc(-c2ccc(Cl)s2)o1)C1CCCCC1 ?
aSyn 5UTR act: -63*

Results for Cc1cccc(C(=O)O/N=C(\N)c2ccc(Br)cc2)c1 ?
aSyn 5UTR act: -211*

How did CC(=O)Nc1ccc(C(=O)NCCc2ccccc2)cc1 do in these assays?
aSyn 5UTR act: -131*

Results for Cc1ccc2nc3c(nc2c1)-c1ccccc1C3=O ?
aSyn 5UTR act: -65*

What do the screens show for `CCCCNC(=O)c1ccc(Cn2c(=S)[nH]c3c([nH]c4ccc(OC)cc43)c2=O)cc1`?
aSyn 5UTR act: 105

How did CSc1ccc(C2NN=C(c3ccccc3)S2)cc1 (stereo not drawn) do in these assays?
aSyn 5UTR act: 68

Results for Cc1cc(N/N=C/c2ccc([N+](=O)[O-])o2)nc2ccccc12 ?
aSyn 5UTR act: -133*

Results for COC(=O)c1ccc(NC(=O)c2cccc(OC)c2)cc1 ?
aSyn 5UTR act: -255*

Results for C/C(=N\NC(=O)c1ccoc1C)c1ccc(Br)s1 ?
aSyn 5UTR act: -65*

Results for Cc1ccc(C)c(NC(=O)c2cc3ccccc3o2)c1 ?
aSyn 5UTR act: -172*

Results for Cc1ccc(NC(=O)NCc2c(C)nn(C)c2C)cc1Cl ?
aSyn 5UTR act: -157*

What do the screens show for `N/C(=N\OC(=O)c1cccc(Br)c1)c1ccccn1`?
aSyn 5UTR act: 72

How did O=C(Nc1ccc(Cl)c(Cl)c1)c1ccc(Cn2cc(Cl)cn2)cc1 do in these assays?
aSyn 5UTR act: -120*

What do the screens show for `COc1cc(/C=C(\C#N)c2nc3ccccc3[nH]2)ccc1Oc1ccc([N+](=O)[O-])cn1`?
aSyn 5UTR act: -104*

Results for Cc1nc2cc(-c3ccccc3)sc2c(=O)n1N ?
aSyn 5UTR act: 111

Results for O=C(/C=C/c1ccc(OCc2ccccc2)c(OCc2ccccc2)c1)c1cccnc1 ?
aSyn 5UTR act: -62*

Results for Cc1ccc2cc3c(N)c(C(=O)N4CC(=O)Nc5ccccc54)sc3nc2c1 ?
aSyn 5UTR act: 82

How did CCCNC(=O)c1ccc(-c2nc3ccccc3s2)s1 do in these assays?
aSyn 5UTR act: 79

How did CC(=O)Nc1ccc2cc3ccc(NC(C)=O)cc3nc2c1 do in these assays?
aSyn 5UTR act: -73*

How did C=CCSc1nnc(NC(=O)C2=COCCO2)s1 do in these assays?
aSyn 5UTR act: -82*

What do the screens show for `CC1CCC(NC(=O)Nc2cccs2)CC1` (stereo not drawn)?
aSyn 5UTR act: -107*

How did COc1ccc(NC(=O)c2cccc(F)c2)cc1Cl do in these assays?
aSyn 5UTR act: -206*

How did Cc1ccc(C)c(NS(=O)(=O)c2ccc(-c3cnc(C4CC4)o3)cc2)c1 do in these assays?
aSyn 5UTR act: 93

What do the screens show for `CCCCCCc1cc2cc(C(=O)Nc3ccccc3)c(=O)oc2cc1O`?
aSyn 5UTR act: 92

How did O=C(OCC(=O)N1CCOCC1)c1cccc(F)c1 do in these assays?
aSyn 5UTR act: -87*

What do the screens show for `Cc1cc(NC(=O)c2cccnc2)ccc1Br`?
aSyn 5UTR act: -147*

Results for O=C(Nc1ccc2nc3n(c(=O)c2c1)CCCCC3)c1c(F)ccc([N+](=O)[O-])c1F ?
aSyn 5UTR act: 85

What do the screens show for `O=C(Nc1c(Cl)cccc1Cl)c1ccc(-c2ccccc2)cc1`?
aSyn 5UTR act: -66*

What do the screens show for `N/C(Cc1nc(-c2ccc(Cl)cc2)cs1)=N/O`?
aSyn 5UTR act: -67*

How did N#C/C(=C\c1ccc(O)c([N+](=O)[O-])c1)c1nc2ccccc2s1 do in these assays?
aSyn 5UTR act: -66*

Results for BrC(=C\c1ccccc1)/C=N/N1CCN(c2ccccc2)CC1 ?
aSyn 5UTR act: -65*

What do the screens show for `O=C(Nc1cnc2ccccc2c1)N1CCOCC1`?
aSyn 5UTR act: -109*

What do the screens show for `O=C(CCCOc1ccccc1)N1CCCc2ccccc21`?
aSyn 5UTR act: -73*

Results for C=C(C)c1sc(-c2ccc(Cl)cc2)nc1C ?
aSyn 5UTR act: -223*

How did COc1ccc(-c2cc(C(=O)N3CCCCCC3)no2)cc1OC do in these assays?
aSyn 5UTR act: -124*

What do the screens show for `O=C(NC(=S)Nc1ccccc1[N+](=O)[O-])c1ccccc1Cl`?
aSyn 5UTR act: -94*

How did Cc1ccnc(NC(=S)NC(=O)c2ccco2)c1 do in these assays?
aSyn 5UTR act: -140*

How did Cc1ccccc1/C(N)=N/OC(=O)c1cccs1 do in these assays?
aSyn 5UTR act: -120*

What do the screens show for `COC(=O)c1ccc(NC(=O)NC2CCCCC2)cc1`?
aSyn 5UTR act: -117*

How did O=C(Nc1ccc(SC(F)F)cc1)C12CCC(CC1)C2 do in these assays?
aSyn 5UTR act: -80*

How did CCOc1ccc(-c2nc(CCl)cs2)cc1OC do in these assays?
aSyn 5UTR act: -104*

Results for Cc1nn(-c2ccccc2)c(/N=C/c2ccc(O)cc2)c1-c1ccccc1 ?
aSyn 5UTR act: -134*

Results for Cc1cc(-c2ccccc2)nc(N/N=C/c2ccccc2)n1 ?
aSyn 5UTR act: -110*

How did N/C(=N\OC(=O)c1ccccc1F)c1ccc([N+](=O)[O-])cc1 do in these assays?
aSyn 5UTR act: -151*

Results for Cc1csc(NC(=O)Cc2ccc(F)cc2)n1 ?
aSyn 5UTR act: -65*

What do the screens show for `Cc1ccccc1OCC(=O)Nc1ccc2c(c1)OCO2`?
aSyn 5UTR act: -140*

Results for CCCCNC(=O)Nc1nc2ccc(CC)cc2s1 ?
aSyn 5UTR act: -124*

What do the screens show for `CC(C)(C)SCCNC(=O)Nc1ccccc1`?
aSyn 5UTR act: -87*

What do the screens show for `Cc1cc(O)cc2c1C(=O)/C(=C/c1ccco1)O2`?
aSyn 5UTR act: -116*

What do the screens show for `Oc1c(CN2CCCCC2)cc(COCc2ccccc2)c2cccnc12`?
aSyn 5UTR act: 92

What do the screens show for `Cc1cc(/C=N/n2cnnc2)c(C)n1-c1ccc(OCc2ccc(Cl)cc2Cl)cc1`?
aSyn 5UTR act: 113

How did CCOC(=O)/C(C#N)=C1/C=CN(c2ccccc2)C=N1 do in these assays?
aSyn 5UTR act: -79*

What do the screens show for `O=C(Nc1c(F)cc(F)cc1Br)c1cc(-c2ccc(O)cc2)on1`?
aSyn 5UTR act: -101*

Results for O=C(Cc1ccccc1)NC(=S)Nc1ccc2oc(-c3ccccc3)nc2c1 ?
aSyn 5UTR act: -106*

What do the screens show for `CCCOc1ccc(-c2nc(OC)c3ccccc3n2)cc1`?
aSyn 5UTR act: -85*

Results for CC(=O)Nc1cccc(C(=O)/C=C/c2cccs2)c1 ?
aSyn 5UTR act: -117*

What do the screens show for `O=C(Nc1ccc2c(c1)OCO2)N1CCOCC1`?
aSyn 5UTR act: -84*

What do the screens show for `O=C(COc1ccccc1)Nc1cc(Cl)ccc1Cl`?
aSyn 5UTR act: -91*

What do the screens show for `CCOC(=O)c1ccc(NCc2ccc(N(C)C)cc2)cc1`?
aSyn 5UTR act: -87*
